Rows were chosen to be rich in hits. Some 6.7% of all compounds tested hit in one or more screens of this group.
KB-3-1 cytotox = kills parental KB-3-1 adenocarcinoma cells; KB-3-1 viability, CellTiter-Glo ATP luminescence, 72 h; Potency, µM (series often up to 46.1 µM), most hits filed as cytotoxic; 1.4% of 400,000 active; AID 1347075; further: on the % scale 0 is the no-effect control and ±100 the full control effect; nearly all actives have a fitted effect of over 60% in size
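Viability of parental KB-3-1 cells, measured by CellTiter-Glo luminescence, followed a 72 h incubation at 37 °C with pinned compounds in phenol-red-free DMEM containing 10% FBS.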
SW480 rereplic = inducers of DNA re-replication in SW480 colon cancer cells; SW480 DNA re-replication, Hoechst DNA content imaging, 48 h; Potency, µM (series often up to 46.1 µM), for inactives: at the highest dose re-replication activation, hits mostly activators; 1.8% of 340,000 active; further: % of control where 0% means no effect; nearly all actives have a fitted effect of over 55% in size
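Cells (250 per well) received 23 nL compound or DMSO by pin tool and were kept 48 hr at 37 C, 5% CO2. Nuclei were then stained with Hoechst for 40 min and scanned for DNA content.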
PINK1 modulator = modulators of PINK1 expression; PINK1 immunofluorescence, high-content cytometry, 24 h; Potency, µM (series often up to 76.6 µM), inactives show at the top dose activation (PINK1 increase), most hits filed as activators; 0.2% of 410,000 active; AID 624263; active means well fitted activation curve with a large enough effect; inconclusive means small, poorly fitted or top-dose-only effect; cell line not stated here; further: % of control where 0% means no effect; nearly all actives have a fitted effect of over 65% in size
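Stable cell line treated 24 h with compounds at 5 concentrations (CCCP controls), then fixed and immunostained for PINK1 plus nuclear and cell stains; PINK1 immunofluorescence quantified by laser-scanning microplate cytometry.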
KB-V1 MDR tox = kills drug-selected multidrug resistant KB-V1 cells | KB-V1 MDR cells viability, CellTiter-Glo, 72 h | AID 1347076 | 3.4% of 400,000 active | Potency, µM (series often up to 46.1 µM), hits mostly cytotoxic; further: on the % scale 0 is the no-effect control and ±100 the full control effect; nearly all actives have a fitted effect of over 60% in size
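KB-V1 MDR subline cells in DMEM (phenol-red free, 10% FBS) exposed to compounds in qHTS concentration series for 72 h at 37 degrees C. Viability read by CellTiter-Glo luminescence; concentration-effect curves fitted after normalization and correction.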
MCF10A rereplic = inducers of DNA re-replication in MCF 10A breast cells. MCF 10A DNA re-replication, Hoechst nuclear intensity, 48 h. Potency, µM (titrated, usually from 46.1 µM), inactives show top-dose activity, positive = re-replication, most hits filed as activators. 2.9% of 350,000 active; further: % of control where 0% means no effect; nearly all actives have a fitted effect of over 50% in size
An asterisk follows results filed as active; [ ] = dose if it differs, or a comment. Unless noted, the call rests on the fitted dose curve; in most records, active means well fitted curve in the direction sought with a large enough effect; inconclusive means small, poorly fitted or top-dose-only effect, or another doubt; inactive means no such curve, though single readings can be large; an effect the other way counts as inactive or inconclusive. Potency means the concentration at half of the fitted maximal effect.

For O=C(Nc1cccc2ncccc12)c1cccc(Br)c1 the results were KB-3-1 cytotox inactive, SW480 rereplic -1%, PINK1 modulator 5%, KB-V1 MDR tox inactive and MCF10A rereplic 5%.
Screening O=S(=O)(c1ccc(NC(=S)NCCC(c2ccccc2)c2ccccc2)cc1)N1CCOCC1 returned KB-3-1 cytotox inconclusive, SW480 rereplic inconclusive, PINK1 modulator inconclusive, KB-V1 MDR tox inconclusive and MCF10A rereplic 5.2µM*.
Screening CCOC(=O)c1ccc(N2C(=O)c3[nH]nc(-c4ccc(OCC)cc4)c3C2c2cccs2)cc1 (stereo not drawn) returned KB-3-1 cytotox inconclusive, PINK1 modulator 2% and KB-V1 MDR tox inconclusive.
CCOC(=O)c1ccc(/C=C2/C=C(c3ccccc3)N(c3ccc(Cl)c(C(=O)O)c3)C2=O)cc1 was read as KB-3-1 cytotox inconclusive, SW480 rereplic 10%, PINK1 modulator -4%, KB-V1 MDR tox inactive and MCF10A rereplic 21µM*.
`O=C1CSC2(C(=O)N(Cc3ccccc3F)c3ccccc32)N1c1ccc(F)cc1` (stereo not drawn) gave KB-3-1 cytotox inconclusive, PINK1 modulator 0% and KB-V1 MDR tox 16µM*.
Screening COc1ccc(N2C[C@H](Cc3ccccc3)[C@@H](CC(=O)Nc3ccccc3)C2=O)cc1 returned KB-3-1 cytotox inactive, PINK1 modulator 1% and KB-V1 MDR tox inactive.
For Cc1ccccc1Cn1c(C)c(C(=O)N(C)Cc2ccc(F)cc2)sc1=O the results were KB-3-1 cytotox inconclusive, PINK1 modulator 1% and KB-V1 MDR tox 16µM*.
Screening Cc1ccc(-c2csc(NC(=O)C3CCN(S(=O)(=O)c4cccs4)CC3)n2)cc1 returned KB-3-1 cytotox 6.5µM*, SW480 rereplic inconclusive, PINK1 modulator 1%, KB-V1 MDR tox 9.2µM* and MCF10A rereplic 2%.
For O=c1c2ccccc2sn1-c1ccccc1 the results were KB-3-1 cytotox inconclusive, SW480 rereplic 12µM*, PINK1 modulator 4%, KB-V1 MDR tox inactive and MCF10A rereplic 9.2µM*.
For Cn1c(C(=O)Nc2ccc3c(c2)OCCO3)cc2sccc21 the results were KB-3-1 cytotox inactive, SW480 rereplic 9%, PINK1 modulator 8%[38.3 µM], KB-V1 MDR tox 15µM* and MCF10A rereplic -1%.
`CCOC(=O)C1(C)C=C(Nc2ccc(C(N)=O)cc2)C(=O)N1c1ccccc1` (stereo not drawn) gave KB-3-1 cytotox inactive, PINK1 modulator 0% and KB-V1 MDR tox inactive.
CCOc1ccc(NC(=O)c2c(OC)cccc2OC)cc1 was read as KB-3-1 cytotox inactive, SW480 rereplic -5%, PINK1 modulator 2%, KB-V1 MDR tox inactive and MCF10A rereplic 0.65µM*.
`CCOC(=O)C1=C(COC(=O)CCCOc2ccccc2)NC(=O)NC1C` (stereo not drawn) gave KB-3-1 cytotox inactive, SW480 rereplic -10%, PINK1 modulator -1%, KB-V1 MDR tox inactive and MCF10A rereplic -1%.
Screening C(=Cc1cnc2ccccc2n1)c1ccc2c(c1)OCO2 returned KB-3-1 cytotox inactive, PINK1 modulator 1% and KB-V1 MDR tox 15µM*.
For CCCCCCN[C@H]1CCC2C3CC=C4C[C@@H](O)CC[C@]4(C)C3CC[C@@]21C (stereo partly drawn) the results were KB-3-1 cytotox inconclusive, SW480 rereplic 8.2µM*, PINK1 modulator 7%, KB-V1 MDR tox inconclusive and MCF10A rereplic inconclusive.
Screening CC1(C(=O)Nc2cccc(Oc3ccccc3)c2)CCN1Cc1cc2ccccc2o1 (stereo not drawn) returned KB-3-1 cytotox inactive, PINK1 modulator 4% and KB-V1 MDR tox inactive.
Nc1ccc2c(c1)C1(CCC2)NC(=O)NC1=O (stereo not drawn) was read as KB-3-1 cytotox inactive, PINK1 modulator 1% and KB-V1 MDR tox inactive.
For CCC(=O)N1N=C(c2ccccc2)CC1c1ccc([N+](=O)[O-])cc1 (stereo not drawn) the results were KB-3-1 cytotox inactive, SW480 rereplic inconclusive, PINK1 modulator 8%, KB-V1 MDR tox 15µM* and MCF10A rereplic 12%.
For CCc1ccc(NCc2cc3cc4c(cc3n(CC(=O)Nc3cccc(OC)c3)c2=O)OCO4)cc1 the results were KB-3-1 cytotox inactive, PINK1 modulator 0% and KB-V1 MDR tox inactive.
For COc1ccc(-c2nn3c(-c4ccc(C)cc4)nnc3c3ccccc23)cc1 the results were PINK1 modulator -1%.
For CCOc1ccccc1NC(=O)CSc1nnnn1-c1ccc(C(=O)OC)cc1 the results were KB-3-1 cytotox inactive, SW480 rereplic 0%, PINK1 modulator -3%[38.3 µM], KB-V1 MDR tox inactive and MCF10A rereplic 13%.
Screening COCCNc1oc(/C=C/c2ccccc2)nc1C#N returned KB-3-1 cytotox inactive, SW480 rereplic 1%, PINK1 modulator 1%, KB-V1 MDR tox inactive and MCF10A rereplic 15%.
Cc1ccccc1N1C(=O)C(Oc2ccc(Cl)cc2)C1CNC(C)(C)C (stereo not drawn) was read as KB-3-1 cytotox inactive, SW480 rereplic inconclusive, PINK1 modulator 16%, KB-V1 MDR tox 5.8µM* and MCF10A rereplic 12%.
Screening C=CCSc1nccc(-c2nn(-c3ccc(C)cc3)ccc2=O)n1 returned KB-3-1 cytotox 6.5µM*, SW480 rereplic inconclusive, PINK1 modulator 6%, KB-V1 MDR tox 3.7µM* and MCF10A rereplic 8.2µM*.
`O=C1CN(N=Cc2ccco2)C(=O)N1` gave KB-3-1 cytotox inactive, SW480 rereplic 1%, PINK1 modulator 1%, KB-V1 MDR tox inconclusive and MCF10A rereplic -4%.
Screening CCOC(=O)c1cc(S(=O)(=O)N2CCc3ccccc32)cn1C returned KB-3-1 cytotox inactive, SW480 rereplic -1%, PINK1 modulator 0%, KB-V1 MDR tox inactive and MCF10A rereplic 5%.
Screening Cc1ccc2nc(C)c3c(c2c1)SCC3 returned KB-3-1 cytotox inactive, SW480 rereplic inconclusive, PINK1 modulator -1%, KB-V1 MDR tox inactive and MCF10A rereplic -3%.
Screening Fc1ccccc1NC(=S)NNc1ncc(C(F)(F)F)cc1Cl returned KB-3-1 cytotox inactive, SW480 rereplic 9%, PINK1 modulator 16µM*, KB-V1 MDR tox inconclusive and MCF10A rereplic 25%.
Screening Cc1ccc2cc(CN(CCN3CCOCC3)Cc3nnnn3Cc3ccco3)c(=O)[nH]c2c1C returned KB-3-1 cytotox inactive, SW480 rereplic -5%, PINK1 modulator 1%, KB-V1 MDR tox inactive and MCF10A rereplic -3%.

Compound activity from PubChem.
